# ± gives the standard deviation of the averaged measurements. The full ranking holds about 33,000 sequences; the median of “E-score (rank enrichment, -0.5 to 0.5)” is about -0.0043, and the highest 2% start at about 0.24. What follows is part of a selection rich in the highest values, with near analogues and random picks from the rest.
# Tested on: 2Sp-muMax20 (muMax20 with two 2,6-bis(methyl)pyridine Cys staples)
# Assay: PBM 8-mer E-score (E-score (rank enrichment, -0.5 to 0.5)); higher = stronger preferential binding
# Procedure: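 Protein binding microarray (universal PBM chip covering all 10-mers in fixed probe flanks) with chemically synthesized human Max(13-93) bHLH-LZ analogs (not full-length Max) bearing noncanonical residues (hArg, Tha, Aib, Nle at 65) and aromatic Cys staples. Read-out per 8-mer (and its reverse complement): E-score (rank-based enrichment, -0.5 to 0.5) and Z-score of median probe intensity.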
row,Sequence,PBM 8-mer E-score
1,GTCAACTA,0.0356 ± 0.0025
2,TTCGGCAA,0.0437 ± 0.12
3,GCCATGTA,0.0368 ± 0.0029
4,ACACCGAG,-0.219 ± 0.031
5,ACGTTAAG,0.137 ± 0.027
6,ACATGTTG,0.268 ± 0.089
7,CCGTGTTA,0.0643 ± 0.04
8,ATAATCAC,0.0279 ± 0.026
9,CAGTACTA,0.128 ± 0.056
10,CGGGTATA,0.0393 ± 0.086
11,GTAATTAA,0.123 ± 0.033
12,AACACACT,0.249 ± 0.0053
13,CAATAACG,0.0434 ± 0.0082
14,ACGCGCGT,0.397 ± 0.0075
15,GAACGGTA,-0.0592 ± 0.0044
16,ACATCGAG,0.0846 ± 0.046
17,ATATTAAG,0.16 ± 0.025
18,CTAATGTA,0.0902 ± 0.11
19,CGCCCAAA,0.0607 ± 0.014
20,CCCGTAGA,-0.219 ± 0.0027
21,AAATACTA,0.183 ± 0.026
22,CATGCATA,0.207 ± 0.0092
23,ACATTATC,0.159 ± 0.038
24,CCCAGCTC,-0.0772 ± 0.05
25,AGCGTGCG,0.178 ± 0.02

row,Sequence,PBM 8-mer E-score
1,ATCATGAA,0.144 ± 0.037
2,ACTAAATA,0.249 ± 0.018
3,GCTGACCA,-0.0567 ± 0.026
4,AGCGGGGC,-0.0319 ± 0.078
5,TATTATAA,0.244 ± 0.079
6,AATGCGCA,0.229 ± 0.021
7,GCGCGCGC,0.361 ± 0.053
8,GATGGGTA,0.249 ± 0.014
9,AGCTGACT,-0.0778 ± 0.023
10,GACGCGCC,-0.0693 ± 0.078
11,AATCAGCG,-0.0281 ± 0.1
12,AAAAGCGA,0.147 ± 0.046
13,ACCCAGCA,-0.107 ± 0.015
14,GCACCCCA,0.128 ± 0.071
15,AAATTGAT,0.113 ± 0.046
16,AATCACGA,-0.0412 ± 0.011
17,GGTCGGGA,-0.25 ± 0.0058
18,ATACGTAA,0.119 ± 0.077
19,GAACAAAC,0.046 ± 0.051
20,CTACCCCC,-0.195 ± 0.12
21,CATACTAC,0.0746 ± 0.039
22,ACTGATTA,0.0334 ± 0.067
23,CTTATCAC,0.00992 ± 0.026
24,ATGTTTGA,0.176 ± 0.031
25,AGGTTCTA,-0.106 ± 0.0063

row,Sequence,PBM 8-mer E-score
1,ATTAATTG,0.157 ± 0.057
2,ATTAATGC,0.14 ± 0.0056
3,GCACGTAC,0.0252 ± 0.017
4,ACGCGCGG,0.156 ± 0.098
5,AACAGATA,-0.0996 ± 0.022
6,CTATTCTA,0.227 ± 0.043
7,ATACTAGA,0.26 ± 0.055
8,TGACCCCA,0.108 ± 0.02
9,ACTGCCGC,-0.11 ± 0.0048
10,GGTATAAA,0.134 ± 0.012
11,AGGATGGC,-0.0191 ± 0.078
12,CTAATCAG,-0.0147 ± 0.026
13,ATATCATG,0.147 ± 0.035
14,TGGGAGAA,0.0249 ± 0.058
15,ACAATTGG,0.0427 ± 0.02
16,ATGATAGG,0.00318 ± 0.11
17,CCCACTTA,0.236 ± 0.023
18,GGAGGTGA,-0.109 ± 0.038
19,GAAGCCCC,-0.0537 ± 0.047
20,CTAGAATA,0.108 ± 0.076
21,ATGAGGGA,0.0977 ± 0.073
22,ACCACGTG,0.436 ± 0.012
23,AACGTGGG,0.1 ± 0.047
24,AAAATGCT,0.263 ± 0.0092
25,GCTGATTA,0.273 ± 0.011

row,Sequence,PBM 8-mer E-score
1,ACGTTGAA,0.123 ± 0.036
2,GATAAAAA,0.17 ± 0.036
3,ACGTGCCC,0.1949 ± 0.0017
4,AAATAGGG,0.208 ± 0.0056
5,AATAAAGG,0.0234 ± 0.076
6,GCACGTTA,0.113 ± 0.039
7,AGTAATAA,0.0744 ± 0.038
8,CCCCCAAA,-0.195 ± 0.075
9,GCATATTA,0.153 ± 0.0097
10,AGGTTGCC,-0.164 ± 0.035
11,GCACATGA,0.151 ± 0.036
12,AATCACGT,0.254 ± 0.024
13,GGCGCACC,-0.281 ± 0.032
14,ACTTTCCG,0.00749 ± 0.064
15,GCTATATA,0.149 ± 0.013
16,GTATGTAA,0.236 ± 0.055
17,CATGCAGG,0.0699 ± 0.036
18,AAATAACG,0.289 ± 0.022
19,ATAGAATA,0.171 ± 0.011
20,ACGTGGAC,0.208 ± 0.053
21,AGTATAAG,0.273 ± 0.061
22,GTGTATTA,0.239 ± 0.069
23,AACATAAA,0.164 ± 0.097
24,ATGTGAAA,0.319 ± 0.026
25,GCACAACA,0.245 ± 0.044

row,Sequence,PBM 8-mer E-score
1,GTATATGA,0.0252 ± 0.077
2,GCATGCAA,0.244 ± 0.014
3,GGCCTATA,-0.243 ± 0.01
4,GGGCAAAC,-0.0742 ± 0.046
5,AATGTGGC,0.124 ± 0.005
6,ATGGGGCC,-0.0651 ± 0.11
7,AACTGTAT,0.104 ± 0.043
8,AGGAACAT,-0.135 ± 0.031
9,ACCCCGCC,0.284 ± 0.099
10,ATGTAATA,0.278 ± 0.0077
11,ATAAAGCA,0.241 ± 0.014
12,CTATTTTA,0.224 ± 0.026
13,ACCAGGTA,-0.11 ± 0.012
14,ACTCCCCT,0.182 ± 0.027
15,CATGTAAA,0.12 ± 0.055
16,CATGATAC,0.253 ± 0.048
17,AATTGATC,0.0176 ± 0.058
18,CCAGCCTC,-0.148 ± 0.047
19,CTGTAAAA,0.102 ± 0.0073
20,AGCATTAA,0.209 ± 0.0096
21,CGTGGAAG,0.163 ± 0.035
22,CGGTATCA,-0.1599 ± 0.00081
23,ATAACGTA,0.107 ± 0.085
24,TCCCCCAA,-0.174 ± 0.034
25,ATGCTTTC,0.125 ± 0.017

row,Sequence,PBM 8-mer E-score
1,ACTATAAG,0.147 ± 0.011
2,CCATGTTA,0.155 ± 0.054
3,CATTTAAA,0.239 ± 0.026
4,CAAATGCA,0.064 ± 0.011
5,ACCTTGAC,0.00626 ± 0.011
6,ATTGCATC,0.134 ± 0.014
7,TACACTCA,0.0543 ± 0.059
8,ATGGTATG,0.0455 ± 0.0021
9,ACTCCCCC,-0.187 ± 0.021
10,CATATTAC,0.0498 ± 0.065
11,AACTATAC,0.114 ± 0.06
12,AGGGCGGC,-0.0202 ± 0.17
13,ATTCGCCC,0.0547 ± 0.0036
14,CCATTTCG,-0.131 ± 0.16
15,CCCACCGC,0.0543 ± 0.035
16,TAACGTGA,0.093 ± 0.036
17,GACCCTTA,-0.0689 ± 0.0029
18,AGAGGGAG,0.112 ± 0.027
19,AATATTTA,0.282 ± 0.036
20,AAAACATG,0.24 ± 0.078
21,ACAGCCAC,-0.0111 ± 0.073
22,GCATGATA,0.226 ± 0.0026
23,ATCATATG,0.138 ± 0.065
24,CCCACCAA,0.127 ± 0.019
25,ATGACTTA,0.0917 ± 0.049

row,Sequence,PBM 8-mer E-score
1,AGTTAACA,0.145 ± 0.13
2,TCCCGCCA,-0.0738 ± 0.002
3,GGGGAACA,0.124 ± 0.0046
4,AATATATC,0.239 ± 0.051
5,CTTGTTTA,-0.0208 ± 0.029
6,ACCAGCAG,-0.0797 ± 0.013
7,GCAAAGCA,0.155 ± 0.058
8,CGCGTGAC,0.286 ± 0.036
9,AACGCGTC,-0.0413 ± 0.045
10,GGTGTTGA,0.0564 ± 0.02
11,CCACGTGG,0.455 ± 0.021
12,CTTCGAAC,-0.115 ± 0.0046
13,ACCGGTCG,-0.287 ± 0.03
14,CTAACCAA,-0.0414 ± 0.074
15,GAAAGGCC,-0.146 ± 0.053
16,TCACAAAA,0.0933 ± 0.021
17,CACGTGTC,0.377 ± 0.036
18,CATAATTC,-0.0185 ± 0.041
19,GAAATCAA,0.0712 ± 0.019
20,CAATGACA,0.128 ± 0.054
21,GCCCCATA,0.29 ± 0.019
22,TGGTATAA,0.219 ± 0.019
23,AGTATAAT,0.307 ± 0.047

# Reference: the supplement of paper PMC12636033
